According to the supplement of paper PMC6897291:

How the values were obtained:
U-2932 [1] = test: growth inhibition by drug alone (1 - RLU/untreated control) (fraction); higher = stronger inhibition; conditions: 177Lu-lilotomab satetraxetan 0 ug/ml
Outline: (§1)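 Plates pre-printed with the Selleck Cambridge Cancer Compound library at 10/100 nM (RIVA) or 10/1,000 nM (U-2932) received 3,000 cells/well. These cells had been washed after 18 h untreated or with a radiolabelled anti-CD37 antibody conjugate (~600 MBq/mg; 0.5 µg/ml RIVA, 1 µg/ml U-2932). Growth inhibition was obtained from RealTime-Glo luminescence in relation to untreated no-drug wells. Each daily read from day 3, taken after 1 h at 37°C, was converted as 1 − RLU/mean of 48 such wells per plate.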

RIVA [2] = test: as above; conditions: 177Lu-lilotomab satetraxetan 0 ug/ml
Outline: as §1

U-2932 [3] = test: growth inhibition by drug plus 177Lu-lilotomab satetraxetan (1 - RLU/untreated control) (fraction); higher = stronger inhibition; conditions: 177Lu-lilotomab satetraxetan 1 ug/ml
Outline: as §1

RIVA [4] = test: as above; conditions: 177Lu-lilotomab satetraxetan 0.5 ug/ml
Outline: as §1

SMILES | growth inhibition by drug alone (U-2932 [1]; 10 nM, time (day): 3) | growth inhibition by drug alone (U-2932 [1]; 10 nM, time (day): 4) | growth inhibition by drug alone (U-2932 [1]; 10 nM, time (day): 5) | growth inhibition by drug alone (U-2932 [1]; 10 nM, time (day): 6) | growth inhibition by drug alone (U-2932 [1]; 1000 nM, time (day): 3) | growth inhibition by drug alone (U-2932 [1]; 1000 nM, time (day): 4) | growth inhibition by drug alone (U-2932 [1]; 1000 nM, time (day): 5) | growth inhibition by drug alone (U-2932 [1]; 1000 nM, time (day): 6) | growth inhibition by drug alone (RIVA [2]; 10 nM, time (day): 3) | growth inhibition by drug alone (RIVA [2]; 10 nM, time (day): 4) | growth inhibition by drug alone (RIVA [2]; 10 nM, time (day): 5) | growth inhibition by drug alone (RIVA [2]; 10 nM, time (day): 6) | growth inhibition by drug alone (RIVA [2]; 100 nM, time (day): 3) | growth inhibition by drug alone (RIVA [2]; 100 nM, time (day): 4) | growth inhibition by drug alone (RIVA [2]; 100 nM, time (day): 5) | growth inhibition by drug alone (RIVA [2]; 100 nM, time (day): 6) | growth inhibition by drug plus 177Lu-lilotomab satetraxetan (U-2932 [3]; 10 nM, time (day): 3) | growth inhibition by drug plus 177Lu-lilotomab satetraxetan (U-2932 [3]; 10 nM, time (day): 4) | growth inhibition by drug plus 177Lu-lilotomab satetraxetan (U-2932 [3]; 10 nM, time (day): 5) | growth inhibition by drug plus 177Lu-lilotomab satetraxetan (U-2932 [3]; 10 nM, time (day): 6) | growth inhibition by drug plus 177Lu-lilotomab satetraxetan (U-2932 [3]; 1000 nM, time (day): 3) | growth inhibition by drug plus 177Lu-lilotomab satetraxetan (U-2932 [3]; 1000 nM, time (day): 4) | growth inhibition by drug plus 177Lu-lilotomab satetraxetan (U-2932 [3]; 1000 nM, time (day): 5) | growth inhibition by drug plus 177Lu-lilotomab satetraxetan (U-2932 [3]; 1000 nM, time (day): 6) | growth inhibition by drug plus 177Lu-lilotomab satetraxetan (RIVA [4]; 10 nM, time (day): 3) | growth inhibition by drug plus 177Lu-lilotomab satetraxetan (RIVA [4]; 10 nM, time (day): 4) | growth inhibition by drug plus 177Lu-lilotomab satetraxetan (RIVA [4]; 10 nM, time (day): 5) | growth inhibition by drug plus 177Lu-lilotomab satetraxetan (RIVA [4]; 10 nM, time (day): 6) | growth inhibition by drug plus 177Lu-lilotomab satetraxetan (RIVA [4]; 100 nM, time (day): 3) | growth inhibition by drug plus 177Lu-lilotomab satetraxetan (RIVA [4]; 100 nM, time (day): 4) | growth inhibition by drug plus 177Lu-lilotomab satetraxetan (RIVA [4]; 100 nM, time (day): 5) | growth inhibition by drug plus 177Lu-lilotomab satetraxetan (RIVA [4]; 100 nM, time (day): 6)
O=C(NC1CCNCC1)c1n[nH]cc1NC(=O)c1c(Cl)cccc1Cl | 0.0998 | 0.0607 | 0.0482 | 0.00372 | 0.953 | 0.964 | 0.972 | 0.975 | 0.0833 | 0.0499 | 0.00549 | -0.171 | -0.131 | -0.1 | -0.185 | -0.425 | 0.0507 | 0.0657 | 0.0758 | 0.0972 | 0.947 | 0.964 | 0.971 | 0.977 | 0.495 | 0.577 | 0.593 | 0.579 | 0.503 | 0.57 | 0.566 | 0.533
O=C1c2ccccc2C(=O)c2c(NCCc3ccc(O)cc3)ccc(NCCc3ccc(O)cc3)c21 | -0.0815 | -0.112 | -0.157 | -0.425 | -0.127 | -0.129 | -0.138 | -0.403 | -0.237 | -0.358 | -0.539 | -0.808 | -0.77 | -0.807 | -0.893 | -1.08 | -0.127 | -0.0794 | -0.054 | -0.0701 | -0.11 | -0.0952 | -0.0582 | 0.044 | 0.317 | 0.429 | 0.456 | 0.479 | 0.329 | 0.437 | 0.433 | 0.44
CNCc1ccc(-c2[nH]c3cc(F)cc4c3c2CCNC4=O)cc1 | 0.062 | 0.0535 | 0.0443 | 0.155 | 0.0442 | 0.0462 | 0.0516 | 0.0343 | -0.0585 | -0.0309 | -0.0988 | -0.165 | -0.0509 | -0.0204 | -0.0791 | -0.0893 | 0.05 | 0.0426 | 0.0882 | 0.222 | 0.0393 | 0.0885 | 0.124 | 0.238 | 0.384 | 0.514 | 0.55 | 0.578 | 0.507 | 0.54 | 0.574 | 0.57
Nc1ncn([C@H]2C[C@H](O)[C@@H](CO)O2)c(=O)n1 [Decitabine] | 0.1 | 0.0737 | -0.0105 | -0.0724 | -0.215 | 0.144 | 0.37 | 0.544 | 0.201 | 0.0484 | -0.0488 | -0.367 | 0.168 | 0.0495 | -0.00108 | -0.0694 | 0.0943 | 0.11 | 0.126 | 0.167 | 0.13 | 0.49 | 0.632 | 0.753 | 0.474 | 0.558 | 0.569 | 0.567 | 0.496 | 0.556 | 0.566 | 0.53
C[C@]1(c2nc3c(C(N)=O)cccc3[nH]2)CCCN1 [ABT-888 (Veliparib)] | -0.0659 | -0.0358 | -0.0424 | 0.0616 | -0.0937 | -0.0475 | -0.078 | -0.068 | -0.145 | -0.176 | -0.216 | -0.314 | -0.198 | -0.238 | -0.247 | -0.287 | -0.0353 | -0.0127 | 0.0158 | 0.166 | -0.0568 | 0.0163 | 0.019 | 0.0852 | 0.338 | 0.488 | 0.516 | 0.518 | 0.307 | 0.418 | 0.442 | 0.427
CC(=O)Nc1nc(C)c(-c2ccc(Cl)c(S(=O)(=O)NCCO)c2)s1 | 0.075 | 0.0569 | 0.00221 | -0.159 | 0.302 | 0.29 | 0.248 | 0.307 | 0.0212 | 0.026 | -0.0187 | -0.271 | -0.0771 | -0.0663 | -0.1 | -0.193 | -0.0326 | 0.00318 | 0.0521 | 0.103 | 0.423 | 0.467 | 0.424 | 0.489 | 0.348 | 0.493 | 0.527 | 0.549 | 0.317 | 0.471 | 0.448 | 0.434
Nc1[nH]nc2nnc(-c3c(-c4ccccc4)nn4ccccc34)cc12 | 0.0936 | 0.109 | 0.0192 | -0.0741 | 0.0442 | 0.0356 | -0.0414 | -0.0395 | 0.0237 | 0.104 | 0.0531 | -0.13 | -0.0641 | 0.0167 | 0.00135 | -0.0876 | 0.135 | 0.17 | 0.238 | 0.275 | 0.0922 | 0.143 | 0.19 | 0.259 | 0.592 | 0.635 | 0.657 | 0.652 | 0.357 | 0.48 | 0.493 | 0.495
